Test results reported in PubChem BioAssay AID720542 (National Center for Advancing Translational Sciences (NCATS), 2013).
In all, about 360,000 compounds went through this assay and about 740 (0.21%) were called active. A call without a number means that no potency is given here. Roughly 2% stayed inconclusive and do not appear here. The full list was thinned out, with actives kept by preference. Values without a mark were called inactive. Calls come from the whole dose curve; as a rule, active = well fitted inhibition curve with a large enough effect; inconclusive = small, poorly fitted or top-dose-only effect; inactive = no such curve, though single readings can be large or run the other way.

System: Plasmodium falciparum AMA1 (3D7) - RON2 peptide interaction
Experiment: qHTS for Inhibitors of AMA1-RON; Towards Development of Antimalarial Drug Lead: Primary Screen; note: nearly all actives have a fitted effect of over 45% in size
Conditions: AlphaScreen AMA1-biotinylated RON2 peptide binding; series mostly up to 58.2 µM
Text: Plasmodium, the causative agent of malaria, is one of the world's deadliest parasitic diseases. Currently there is no vaccine available and there is widespread resistance to common anti-malarial drugs. This warrants novel, alternative approaches for developing improved therapy. During infection, one such essential interaction is between two parasite proteins, the apical membrane antigen1 (AMA1) that is translocated onto the merozoite surface and the rhoptry neck protein 2 (RON2), which is transferred to the red blood cells (RBC) membrane during invasion (Besteiro et.al., 2009). Recently, the Miller lab has shown that the interaction between AMA1 and RON2 is essential for junction formation of the parasite with the host cell (Srinivasan et.al., 2011). The binding of the RON2 peptide to the hydrophobic pocket in AMA triggers the formation of the moving junction which provides a firm anchor for the parasite to pull itself into the RBC using its actin-myosin motor; an irreversible step that commits the parasite for invasion. Only one AMA1 and RON2 genes exists in Plasmodium and there are no alternate pathways. Moreover, the region corresponding to RON2 peptide is conserved in all P. falciparum isolates for which sequences are available. The key residues in the AMA1 hydrophobic pocket that binds RON2 are also conserved and indicate a functional constraint governing this essential step in invasion since a short RON2 peptide (RON2L) corresponding to the binding region on AMA1 is sufficient to compete with the native RON2 protein and inhibits invasion (Tonkin et.al, 2011). Therefore, developing small molecule inhibitors of this interaction offers a promising target opening a new arena for anti-malarial therapeutics drug design.
In collaboration with the Miller lab, a quantitative High Throughput Screen using the AlphScreen technology was developed using a recombinant his-tagged AMA1 and a biotinylated RON2 peptide. This fluorescent screen was assayed against the NIH Molecular Libraries Small Molecule Repository (MLSMR). Inhibition of this protein-protein interaction is the desired outcome of this assay. However, due the limitations of this AlphaScreen assay, a large number of artifacts were observed. An AlphaScreen counterscreen was run to identify the true inhibitors, triage compound activity, and weed out false positives.
NIH Chemical Genomics Center [NCGC]
NIH Molecular Libraries Probe Centers Network [MLPCN]
Assay Submitter (PI): Louis Miller, National Institute of Allergy and Infectious Disease (NIAID)
Two microliters of his-tagged AMA1 3D7 allele protein (final concentration 25 nM) was dispensed into a 1,536-well assay plate. Small molecules and positive control peptides were pin-transferred (23 nL or 46 nL) via Kalypsys pin-tool equipped with a 1,536-pin array, resulting in final compound and peptide concentration ranges of 91.5 nM - 57.2 µM, and 15.6 nM - 2.00 µM, respectively. Unlabeled RON2 peptide or R1 peptide ([…]) that specifically binds the 3D7 AMA1 was used as a positive control that inhibited the binding of RON2L to AMA1. After 15 minutes incubation, 1 uL of biotinylated RON2 peptide (final concentration 25 nM) or buffer were dispensed and the assay plate was incubated for an additional 30 minutes at room temperature and protected from light. This was followed by an addition of 1 uL mixture of donor and acceptor beads (10 ug/mL final concentrations for each). The plates were incubated for 30 min at room temperature and read using the EnVision(R) plate reader (PerkinElmer). Maximum inhibition response was normalized to the positive control signal while no inhibition response was normalized to the DMSO treated wells.
Potency is the fitted concentration of half-maximal effect.

| SMILES | Potency | activity change, negative = inhibition |
| --- | --- | --- |
| COc1ccc(OC)c(C2C3=C(N=c4s/c(=C\c5cccc(O)c5)c(=O)n42)c2ccccc2CC3)c1 (stereo not given) | inactive | – |
| C=CC(=O)Nc1ccc(Nc2ccnc(Nc3ccc(N4CCN(C)CC4)cc3)n2)cc1 | 15.8 µM (active) | – |
| O=C(Nn1cnnc1)c1cc(Cl)ccc1Cl | inactive | – |
| CC(C)C(=O)NCC(c1cccs1)S(=O)(=O)c1ccc(F)cc1 (stereo not given) | inactive | – |
| COCCN(C(=O)c1ccco1)c1nnc(-c2ccc(OC)cc2)s1 | inactive | – |
| C=CCn1c(SCc2c(C(=O)OC)sc(N)c2C(=O)OC)nnc1-c1ccc(Cl)cc1 | inactive | – |
| CN(c1ccccc1)S(=O)(=O)c1ccc2[nH]c(=O)[nH]c2c1 | inactive | – |
| CCCN(CCC)CC(O)COc1ccccc1C(=O)Nc1ccccc1 (stereo not given) | inactive | – |
| CC(=O)Nc1ccc(S(=O)(=O)Nc2nc3n(n2)C(c2ccccc2)CC(=O)N3)cc1 (stereo not given) | inactive | – |
| O=C(CSc1nnc2ccc(-c3ccncc3)nn12)N1CCCCC1 | inactive | – |
| Cc1ccc(-n2ncc(C(=O)NC3CC3)c2C2CCN(C(=O)OC(C)(C)C)CC2)c(C)c1 | inactive | – |
| COC(=O)Nc1ncc(CN2CCCCC2)s1 | inactive | – |
| CN(C)C(=O)CSc1n[nH]c(-c2ccco2)n1 | inactive | – |
| CCn1c(SCC(=O)NC2=NCCS2)nnc1C(C)NC(=O)c1ccccc1F (stereo not given) | inactive | – |
| CCCC1(C(=O)OC)NC(c2ccco2)C2C(=O)N(C)C(=O)C21 (stereo not given) | inactive | – |
| COCCNC(=O)Nc1ccc2nc(-c3ccco3)c(-c3ccco3)nc2c1 | 7.08 µM (active) | – |
| Cc1c(S(=O)(=O)NCc2ccccc2)c(=O)n(C)c(=O)n1C | inactive | – |
| CC(C)C(O)C1CCN(Cc2nc(Cc3ccccc3Cl)no2)CC1 (stereo not given) | inactive | – |
| COc1ccc2occ(C(=O)c3ccc(N=C(C)N(C)C)cc3)c2c1 | inactive | – |
| CC(C)(C)c1nnc(N/N=C/c2ccc(O)cc2)n(N)c1=O | inactive | – |
| CC(Sc1nnnn1C1CCCCC1)C(=O)O (stereo not given) | inactive | – |
| CSc1ccc(/C=N/N2CCN(Cc3ccccc3Cl)CC2)cc1 | 14.1 µM (active) | – |
| CCCCC(O)C1=C[N+](=O)CC=C1 (stereo not given) | inactive | – |
| CCc1c(C)[nH]c(=S)c(C#N)c1C | inactive | – |
| Nc1ccc2c(c1)C(=Cc1cccnc1)c1ccccc1-2 | 20 µM (active) | – |

| SMILES | Potency | activity change, negative = inhibition |
| --- | --- | --- |
| COc1cc(C(=O)OCC(=O)N(CC(C)C)C2CCS(=O)(=O)C2)ccc1OCC(C)C (stereo not given) | inactive | – |
| O=C(NC1CCCC1)C(NS(=O)(=O)c1ccc(Br)s1)c1ccccc1 (stereo not given) | inactive | – |
| COc1ccc(NC(=O)NC2CC3CCCC(C2)N3Cc2ccccc2)cc1 (stereo not given) | inactive | – |
| CC(CC(=O)Nc1ccc(F)cc1F)S(=O)(=O)c1ccc2c(c1)NC(=O)CO2 (stereo not given) | inactive | – |
| COc1cc(C(=O)NNC(=O)CN2C(=O)NC3(CCCC3)C2=O)cc(OC)c1OC | inactive | – |
| CN(C)c1ccc(Nc2c3c4c(cccc4n(C)c2=O)C(=O)c2ccccc2-3)cc1 | 4.47 µM (active) | – |
| CCCOc1cc(C)c(S(=O)(=O)n2nnc3ccccc32)cc1C | inactive | – |
| CCCCN(C(=O)c1ccc(OC(F)(F)F)cc1)c1c(N)n(CCC)c(=O)[nH]c1=O | inactive | – |
| COc1ccc(/C(N)=N/OC(=O)Oc2ccccc2)cc1 | inactive | – |
| COc1ccccc1CN1CCN(C(=O)Cc2ccccc2)CC1 | inactive | – |
| CN(Cc1c(F)cccc1Cl)C(=O)COC(=O)Cn1cnc2ccccc2c1=O | inactive | – |
| NC(=O)CC(NC(=O)Cc1ccc(Br)cc1)c1ccc(NC2CC3CCC2C3)c([N+](=O)[O-])c1 (stereo not given) | inactive | – |
| CC1(C(=O)NCC2CCOCC2)Cc2c(-c3cccc(C(N)=O)c3)ccnc2O1 (stereo not given) | inactive | – |
| O=C1CCC/C=C\C[C@@H](CC(=O)N(CCO)Cc2ccccc2)C(=O)NCCO1 | inactive | – |
| CC(NC(=O)c1ccc(N2CCNCC2)c([N+](=O)[O-])c1)C12CC3CC(CC(C3)C1)C2 (stereo not given) | inactive | – |
| CCCC1CC(C)(C(=O)Cn2[nH]c(=O)ccc2=O)OC1=O (stereo not given) | inactive | – |
| COc1ccc(C2(CNC(=O)C(c3ccccc3)c3ccccc3)CCOCC2)cc1OC | inactive | – |
| Cc1ccccc1NC(=O)COC(=O)c1cc(C)n(C2CC2)c1C | – | 4.53% [at 11.6 µM] |
| O=C(O)CCCN1C(=O)c2ccccc2Sc2ncccc21 | inactive | – |
| CCOC(=O)C1(Cc2ccccc2C(F)(F)F)CCN(C(=O)c2cc(C)n(C)n2)CC1 | inactive | – |
| CCOc1ccc(OCC)c(NC(=O)C2CCN(S(=O)(=O)c3c(C)noc3C)CC2)c1 | inactive | – |
| Oc1ccc2ccccc2c1N=Nc1nccs1 | 28.2 µM (active) | – |
| CCCCN(C(=O)CSCc1ccc(C)cc1)c1c(N)n(Cc2ccccc2)c(=O)[nH]c1=O | inactive | – |
| COc1ccc(CN2CCC(c3nc4ccc(Cl)cc4[nH]3)CC2)cc1 | inactive | – |
| OC(c1ccc(Cl)cc1)C(CN1CCOCC1)c1ccccc1 (stereo not given) | inactive | – |
